# Reference: PubChem BioAssay
# Values joined by “and” are separate entries in the source; they are usually repeats but may differ in a detail not shown here. Equal values may be shown once. Records with an inconclusive call do not appear. Active and inactive are the calls of the source. Unless noted, no stated cut-off is given here; in the data, active means parasite load remaining mostly below about 12% (no sharp cut-off); inactive means mostly above about 10%.
# Key:
# [1] = liver-stage malaria parasite growth inhibition, primary screen, cell-based, HepG2, luciferase luminescence, HepG2 viability (AID 624349);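 further: 100% = mean of DMSO negative control wells on the same plate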; settings: P. berghei liver stage in HepG2, luciferase luminescence, concentration not given here; parasite load remaining: stronger effect = lower value; viability: measured here: HepG2 viability without parasites
# [2] = stimulators of nuclear beta-catenin in C2C12, primary screen, imaging, WNT3A-conditioned medium, mouse C2C12, NPC library (AID 1117326; in the data active means nuclear beta-catenin stimulation mostly above about 4.2%, no sharp cut-off; inactive means mostly below about 10%); settings: stronger effect = higher value
# [3] = stimulators of insulin release from INS-1E, primary screen, cell-based, 5 mM glucose, NPC library (AID 1117329;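 active means compound raises insulin release from rat beta cells at 5 mM glucose, no numeric limit stated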); settings: rat INS-1E insulin secretion, at 10 µM, stronger effect = higher value
# [4] = growth inhibition of GSK3B-pretreated HCT116 cells – cell-based, CellTiter-Glo, 0.2 to 20 µM (AID 1117336;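 active means compounds lowering colon cancer cell viability after pretreatment blocking the GSK3B kinase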); settings: HCT116 viability after GSK3B inhibitor, at 20 µM, stronger effect = higher value
# [5] = inhibition of endothelial tube formation, primary screen, imaging, VEGF stimulated, CD31 staining, tube area, NPC library (AID 1117340;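 active means compound that reduces growth-factor-driven endothelial tube area in a mixed cell culture, no cutoff stated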); settings: VEGF-stimulated ADSC/ECFC co-culture, at 10 µM, stronger effect = higher value
# [6] = glucagon-like peptide 1 release enhancers, primary assay, NCI-H716 cell line, NPC library (AID 1117341;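 active means compound raises GLP1 secretion from the human gut endocrine cells, with no numeric limit stated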); settings: NCI-H716 cells, at 10 µM, stronger effect = higher value
# [7] = HCT116 colon cancer cell growth inhibition, primary screen, CellTiter-Glo luminescence, NPC library (AID 1117342;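 active means compounds that lower survival of HCT116 colon cancer cells in the luminescence readout, no numeric limit stated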); settings: at 20 µM (top of the series)
# [8] = CellTiter-Glo luminescent readout of SW480 viability loss, NPC library primary (AID 1117343;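 active means compounds that lower viability of the colon cancer cells in the luminescence readout, with no numeric limit stated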); settings: CellTiter-Glo luminescence; at 20 µM (top of the series) unless noted
# [9] = decreased DLD-1 cellular survival, CellTiter-Glo luminescent readout, NPC compound collection, primary HTS (AID 1117346;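 active means compounds that lower survival of DLD-1 colon cancer cells in the luminescence readout, no cutoff given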); settings: DLD-1 viability, CellTiter-Glo luminescence; at 20 µM (top of the series)
# [10] = sensitizers of A549 cells to miR-34 induction, primary screen, imaging, A549 dox-inducible miR-34, nuclei and caspase counts (AID 1347080;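 active means compounds whose cell count with miR-34 switched on is under 0.7 times the count with it off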); settings: A549 miR-34 inducible, Hoechst nuclei count, 48 h
# [11] = molecular target: NAD(+) hydrolase SARM1 (Homo sapiens) (UniProt Q6SZW1); assay: SARM1 TIR NADase inhibitors, cell lysate, NAD-Glo luminescence (AID 1508614;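 active means compound whose remaining NAD level is above about 45 nM, limit read from the data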); settings: SAM-TIR HEK293T lysate NADase, at 1 µM, stronger effect = higher value
# Sequence of NAD(+) hydrolase SARM1 (Homo sapiens) (Q6SZW1 whole entry, looked up, the tested form may be a part): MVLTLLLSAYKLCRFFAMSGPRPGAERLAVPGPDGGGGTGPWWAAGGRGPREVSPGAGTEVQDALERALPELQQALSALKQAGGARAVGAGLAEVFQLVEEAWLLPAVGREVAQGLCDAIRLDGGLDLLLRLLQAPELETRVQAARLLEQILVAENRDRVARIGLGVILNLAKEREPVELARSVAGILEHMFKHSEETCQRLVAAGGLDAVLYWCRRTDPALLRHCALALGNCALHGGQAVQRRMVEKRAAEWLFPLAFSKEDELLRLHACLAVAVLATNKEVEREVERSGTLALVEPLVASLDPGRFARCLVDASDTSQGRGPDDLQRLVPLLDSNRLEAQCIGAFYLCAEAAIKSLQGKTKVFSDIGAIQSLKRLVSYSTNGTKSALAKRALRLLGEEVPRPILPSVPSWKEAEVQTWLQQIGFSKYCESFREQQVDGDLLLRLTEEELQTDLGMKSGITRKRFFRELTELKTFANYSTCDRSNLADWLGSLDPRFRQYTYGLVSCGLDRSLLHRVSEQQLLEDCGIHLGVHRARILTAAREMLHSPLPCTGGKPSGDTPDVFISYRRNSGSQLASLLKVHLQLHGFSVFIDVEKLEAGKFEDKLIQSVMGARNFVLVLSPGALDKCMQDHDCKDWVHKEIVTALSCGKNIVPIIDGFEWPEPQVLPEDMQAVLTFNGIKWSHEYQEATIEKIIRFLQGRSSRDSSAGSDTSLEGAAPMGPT
# [12] = molecular target: Mitogen-activated protein kinase 7 (Homo sapiens) (UniProt Q13164); assay: ERK5 transactivation activators in reporter cells, primary screen, cell-based, HTS (AID 1508626;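 active means luciferase signal above three times the same-plate solvent-only control wells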;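 further: luciferase driven by Gal4-ERK5 fusion binding five Gal4 sites before minimal TATA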); settings: HeLa Gal4-ERK5 transactivation, 18 h, at 5 µM, stronger effect = higher value
# Sequence of Mitogen-activated protein kinase 7 (Homo sapiens) (Q13164 whole entry, looked up, the tested form may be a part): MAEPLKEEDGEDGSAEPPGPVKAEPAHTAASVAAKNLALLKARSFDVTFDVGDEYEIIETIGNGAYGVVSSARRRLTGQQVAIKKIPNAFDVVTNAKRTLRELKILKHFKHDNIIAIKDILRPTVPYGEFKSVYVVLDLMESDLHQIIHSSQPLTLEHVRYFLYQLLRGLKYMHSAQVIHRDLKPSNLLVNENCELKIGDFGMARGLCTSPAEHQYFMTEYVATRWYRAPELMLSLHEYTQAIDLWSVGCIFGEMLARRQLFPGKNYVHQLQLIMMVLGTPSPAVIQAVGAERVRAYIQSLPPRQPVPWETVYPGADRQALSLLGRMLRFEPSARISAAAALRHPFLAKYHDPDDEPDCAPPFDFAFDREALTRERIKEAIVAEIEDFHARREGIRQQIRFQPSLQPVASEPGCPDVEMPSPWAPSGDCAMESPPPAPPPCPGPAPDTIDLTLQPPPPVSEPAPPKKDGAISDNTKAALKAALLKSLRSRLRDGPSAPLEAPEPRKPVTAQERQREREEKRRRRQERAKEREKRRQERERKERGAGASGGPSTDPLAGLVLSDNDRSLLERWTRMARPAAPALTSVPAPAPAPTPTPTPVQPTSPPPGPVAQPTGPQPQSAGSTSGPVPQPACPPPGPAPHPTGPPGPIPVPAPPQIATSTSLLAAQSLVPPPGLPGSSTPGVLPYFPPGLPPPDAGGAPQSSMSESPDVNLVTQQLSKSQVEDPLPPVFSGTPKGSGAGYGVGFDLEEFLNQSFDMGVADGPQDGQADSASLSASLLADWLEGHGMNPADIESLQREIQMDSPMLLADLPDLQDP
# [13] = molecular target: ATP-dependent translocase ABCB1 (Homo sapiens) (UniProt P08183); assay: MDR1 (ABCB1) efflux transporter inhibition, cell-based (AID 377; in the data active means fluorescence slope change above about 50%); settings: MDR1-expressing cells, fluorescent substrate accumulation slope; stronger effect = higher value; concentration not given here
# Sequence of ATP-dependent translocase ABCB1 (Homo sapiens) (P08183 whole entry, looked up): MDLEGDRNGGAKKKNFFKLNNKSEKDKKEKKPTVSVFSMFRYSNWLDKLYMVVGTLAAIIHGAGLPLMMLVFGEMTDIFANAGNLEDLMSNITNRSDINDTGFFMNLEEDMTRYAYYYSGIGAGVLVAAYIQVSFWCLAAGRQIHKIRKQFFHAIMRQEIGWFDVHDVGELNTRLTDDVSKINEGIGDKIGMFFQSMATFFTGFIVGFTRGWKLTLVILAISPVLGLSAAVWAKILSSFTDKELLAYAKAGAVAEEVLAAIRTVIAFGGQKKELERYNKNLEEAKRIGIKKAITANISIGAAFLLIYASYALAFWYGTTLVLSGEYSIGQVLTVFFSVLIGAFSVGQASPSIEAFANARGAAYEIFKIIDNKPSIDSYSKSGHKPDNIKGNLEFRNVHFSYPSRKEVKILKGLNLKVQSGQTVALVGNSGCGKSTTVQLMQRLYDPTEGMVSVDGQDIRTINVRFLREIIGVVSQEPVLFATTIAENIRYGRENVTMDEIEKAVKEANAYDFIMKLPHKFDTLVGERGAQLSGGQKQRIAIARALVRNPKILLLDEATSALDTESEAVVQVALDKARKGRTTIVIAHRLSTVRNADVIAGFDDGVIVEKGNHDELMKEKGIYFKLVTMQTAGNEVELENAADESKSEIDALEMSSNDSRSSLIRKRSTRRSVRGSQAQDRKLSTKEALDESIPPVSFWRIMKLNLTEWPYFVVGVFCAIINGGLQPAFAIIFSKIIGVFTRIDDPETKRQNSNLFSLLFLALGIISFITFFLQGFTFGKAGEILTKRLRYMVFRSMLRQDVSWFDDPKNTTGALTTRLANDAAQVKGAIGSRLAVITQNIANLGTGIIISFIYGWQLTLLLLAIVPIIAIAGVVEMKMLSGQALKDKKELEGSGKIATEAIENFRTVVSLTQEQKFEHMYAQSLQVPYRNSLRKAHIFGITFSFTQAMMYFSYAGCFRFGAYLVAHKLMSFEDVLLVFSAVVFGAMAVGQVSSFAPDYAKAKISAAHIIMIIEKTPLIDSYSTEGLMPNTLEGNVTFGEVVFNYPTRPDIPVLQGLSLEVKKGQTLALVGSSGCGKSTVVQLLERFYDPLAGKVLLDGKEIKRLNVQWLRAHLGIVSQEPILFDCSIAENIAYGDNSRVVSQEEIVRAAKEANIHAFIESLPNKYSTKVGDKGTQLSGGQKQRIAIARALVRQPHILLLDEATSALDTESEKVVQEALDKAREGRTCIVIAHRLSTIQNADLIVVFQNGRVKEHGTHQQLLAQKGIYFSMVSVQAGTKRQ
# [14] = hESC survival regulators, cell-based (AID 493140; call rule not given here;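 further: cells exposed to compounds for four days before counting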); settings: human embryonic stem cell survival screen; stronger effect = higher value
# [15] = survival rescue of mitochondrial mutant cells in low glucose, primary screen, MELAS cybrids, Rieske KO mouse fibroblasts, CellTiter-Glo (AID 1508586;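 active means mean z-score across replicates of 1.96 or higher in either the MELAS or the Rieske mutant cell line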;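 further: z relative to plate mean and SD of compound and empty wells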)
# [16] = stronger effect = lower value, cell number ratio, induced over uninduced
# [17] = measured here: relative caspase fold change +Dox/-Dox
# [18] = measured here: total cells with miR-34 induction, stronger effect = lower value
# [19] = measured here: total cells without miR-34 induction
# [20] = MELAS cybrid survival, CellTiter-Glo 48 h, stronger effect = higher value
# [21] = Rieske KO mouse fibroblast survival, CellTiter-Glo 72 h
structure (smiles),measurement,setting,value
O=C1[O][Bi][O]c2ccccc21,parasite load remaining,[1],39.8% (inactive)
same,viability,[1],103%
same,nuclear beta-catenin stimulation,[2]; at 10 µM,0.6% (inactive)
same,nuclear beta-catenin stimulation,"[2]; stimulation, at 2 µM",0.8%
same,insulin secretion stimulation,[3],2.7% (inactive)
same,viability decrease,[4],13.3% (inactive)
same,tube area decrease,[5],-3.4% (inactive)
same,GLP1 secretion stimulation,[6],1.9% (inactive)
same,inhibition of viability,[7],14% (inactive)
same,viability decrease (inhibition),[8],28.1% (inactive)
same,viability decrease (inhibition),[9],3.2% (inactive)
same,fold change,[10]; [16],0.887 (inactive)
same,fold change,[10]; [17],3.11
same,cell count,[10]; [18],12000
same,cell count,[10]; [19],13500
same,remaining NAD,[11],52 nM (active)
same,luciferase signal,[12],60 AU (inactive)
OC(CCCN1CCCCC1)(c1ccccc1)c1ccccc1,fluorescence slope change,[13],71.6% (active)
same,survival,[14],12.2 (inactive)
same,parasite load remaining,[1],29.2% (inactive) and 89.1% (inactive)
same,viability,[1],45.7% and 89.8%
same,nuclear beta-catenin stimulation,[2]; at 10 µM,-0.9% (inactive)
same,nuclear beta-catenin stimulation,"[2]; stimulation, at 2 µM",-0.2%
same,insulin secretion stimulation,[3],22% (active)
same,viability decrease,[4],-9.5% (inactive)
same,tube area decrease,[5],3.9% (inactive)
same,GLP1 secretion stimulation,[6],-3.3% (inactive)
same,inhibition of viability,[7],6.1% (inactive)
same,viability decrease (inhibition),[8],12% (inactive)
same,viability decrease (inhibition),[9],-3.8% (inactive)
same,fold change,[10]; [16],0.908 (inactive) and 0.916 (inactive)
same,fold change,[10]; [17],1.32 and 0.648
same,cell count,[10]; [18],8770 and 8200
same,cell count,[10]; [19],9660 and 8950
same,z-score,[15]; [20],-0.227 (inactive) and -0.211 (inactive)
same,z-score,[15]; [21],-0.167 and -0.027
CN1CCN(CCCN2c3ccccc3Sc3ccc(S(=O)(=O)N(C)C)cc32)CC1,fluorescence slope change,[13],52.4% (active)
same,survival,[14],4.08 (inactive)
same,parasite load remaining,[1],35.2% (inactive) and 94.1% (inactive)
same,viability,[1],47.9% and 85.3%
same,nuclear beta-catenin stimulation,[2]; at 10 µM,33.2% (inactive)
same,nuclear beta-catenin stimulation,"[2]; stimulation, at 2 µM",0.3%
same,insulin secretion stimulation,[3],12.3% (inactive)
same,viability decrease,[4],99.5% (active)
same,tube area decrease,[5],108% (active)
same,GLP1 secretion stimulation,[6],-2.9% (inactive)
same,inhibition of viability,[7],99.9% (active)
same,viability decrease (inhibition),[8],103% (active)
same,viability decrease (inhibition),[9],95% (active)
same,fold change,[10]; [16],0.928 (inactive)
same,fold change,[10]; [17],1.43
same,cell count,[10]; [18],7890
same,cell count,[10]; [19],8500
same,z-score,[15]; [20],0.365 (inactive)
same,z-score,[15]; [21],0.522
NS(=O)(=O)c1cc2c(cc1Cl)NC(CC1CCCC1)NS2(=O)=O (stereo unspecified),survival,[14],5.92 (inactive)
same,parasite load remaining,[1],80.8% (inactive)
same,viability,[1],73%
same,nuclear beta-catenin stimulation,[2]; at 10 µM,-0.9% (inactive)
same,nuclear beta-catenin stimulation,"[2]; stimulation, at 2 µM",-1.5%
same,insulin secretion stimulation,[3],4.2% (inactive)
same,viability decrease,[4],1% (inactive)
same,tube area decrease,[5],35.3% (inactive)
same,GLP1 secretion stimulation,[6],3.4% (inactive)
same,inhibition of viability,[7],1.1% (inactive)
same,viability decrease (inhibition),[8],-15.3% (inactive)
same,viability decrease (inhibition),[9],-0.6% (inactive)
same,fold change,[10]; [16],0.993 (inactive)
same,fold change,[10]; [17],0.594
same,cell count,[10]; [18],9530
same,cell count,[10]; [19],9590
same,z-score,[15]; [20],0.486 (inactive)
same,z-score,[15]; [21],-0.891
CC(CNC1CCCCC1)OC(=O)c1ccccc1 (stereo unspecified),survival,[14],2.08 (inactive)
same,parasite load remaining,[1],83.5% (inactive)
same,viability,[1],92%
same,nuclear beta-catenin stimulation,[2]; at 10 µM,0.9% (inactive)
same,nuclear beta-catenin stimulation,"[2]; stimulation, at 2 µM",2.3%
same,insulin secretion stimulation,[3],5.6% (inactive)
same,viability decrease,[4],-14.5% (inactive)
same,tube area decrease,[5],19.9% (inactive)
same,GLP1 secretion stimulation,[6],3.9% (inactive)
same,inhibition of viability,[7],-12.8% (inactive)
same,viability decrease (inhibition),[8],-11.7% (inactive)
same,viability decrease (inhibition),[9],-10.5% (inactive)
same,fold change,[10]; [16],0.95 (inactive)
same,fold change,[10]; [17],0.946
same,cell count,[10]; [18],9180
same,cell count,[10]; [19],9670
same,z-score,[15]; [20],-0.814 (inactive)
same,z-score,[15]; [21],-0.57
